Assay results: PubChem BioAssay (NCI)
This is part of a sample that, as a whole, favours compounds with a hit. Of some 79,000 tested, about 15% had one in any assay. No stated cut-off is given here; in the data, active means growth inhibition above about 70%; inactive means the rest.

Tests used:
[1] = NCI Yeast Anticancer Drug Screen. Data for the rad50 strain (AID 155);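 further: 0% = growth of vehicle-only cultures of the same strain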; settings: S. cerevisiae rad50 strain growth inhibition; at 50.0 µM; hits give high values
How it was run: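 Inhibition values express reduced yeast growth in compound-treated cultures relative to vehicle-treated controls.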

[2] = NCI Yeast Anticancer Drug Screen. Data for the mec2-1 strain (AID 157); settings: S. cerevisiae mec2-1 strain, at 50.0 µM, hits give high values
How it was run: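 Readout is yeast growth inhibition, normalised to vehicle-treated controls, in the mec2-1 strain exposed to compound.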

[3] = NCI Yeast Anticancer Drug Screen. Data for the sgs1 mgt1 strain (AID 161);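 further: 0% = growth of cultures given vehicle only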; settings: S. cerevisiae sgs1 mgt1 strain, at 50.0 µM, hits give high values
How it was run: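 Compounds are added to genetically altered yeast, and growth is compared with cultures given vehicle alone to give percent inhibition.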

[4] = NCI Yeast Anticancer Drug Screen. Data for the cln2 rad14 strain (AID 165);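 further: 0% = growth equal to vehicle treated cultures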; settings: S. cerevisiae cln2 rad14 strain, at 50.0 µM, hits give high values
How it was run: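 Relative to vehicle controls, growth inhibition of compound-treated cln2 rad14 yeast was recorded.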

[5] = NCI Yeast Anticancer Drug Screen. Data for the bub3 strain (AID 167); settings: S. cerevisiae bub3 mutant strain, at 50.0 µM, hits give high values
How it was run: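 Steps: expose the mutant yeast strain to compound; grow alongside vehicle-treated cultures; measure growth; express inhibition against the vehicle cultures.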

[6] = NCI Yeast Anticancer Drug Screen. Data for the mlh1 rad18 strain (AID 175); settings: S. cerevisiae mlh1 rad18 strain growth inhibition; at 50.0 µM; hits give high values
How it was run: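 Test agents were incubated with a yeast strain of defined genotype (DNA damage repair defect). Inhibition of growth was derived by comparison with vehicle-exposed cultures.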

Measured: growth inhibition

O=C1CSC(C(N=Nc2ccc(Cl)cc2)c2nc3ccccc3[nH]2)=N1 (stereo not drawn)
inactive: [1] -50.6% | [2] -26.3% | [3] -43.1% | [4] -18.1% | [5] -42.6% | [6] -46.7%

Cc1c(O)ccc(N=O)c1O
inactive: [1] 20.4% | [2] 2.6% | [3] 18.9% | [4] 35.8% | [5] -1.6% | [6] 8.15%

CCOC(=O)C1=C(C(C)=O)C(c2ccccc2[N+](=O)[O-])C(C(C)=O)=C(C(=O)OCC)N1
inactive: [1] -7.35% | [2] 10.4% | [3] -9.2% | [4] -6.85% | [5] -9% | [6] 9.25%

Cc1cc(=O)[nH]cn1
inactive: [1] 0.25% | [2] 6.2% | [3] -7.2% | [4] 7.45% | [5] 19.8% | [6] -4.9%

N#Cc1c(Cl)cccc1N1CCSCC1
inactive: [1] 1.75% | [2] -20.8% | [3] 15.3% | [4] 18.2% | [5] -0.9% | [6] 0.1%

OCC(F)(F)C(F)(F)C(F)(F)C(F)(F)C(F)(F)C(F)(F)C(F)(F)C(F)F
inactive: [1] 23.9% | [2] -11.2% | [3] -30.8% | [4] -11.5% | [5] 5.15% | [6] 8.6%

CC(=O)N1CCC(=O)/C(=C/c2ccccc2)C1
inactive: [1] 4.95% | [2] 0% | [3] 32% | [4] 15.9% | [5] 17.6% | [6] 44%

COC(=O)CCCC(Sc1ccccc1)C(=O)OC (stereo not drawn)
inactive: [1] 3.7% | [2] 0.6% | [3] 15.7% | [4] -7.4% | [5] 7.85% | [6] 6.75%

CC(=O)Nc1ccc(S(=O)(=O)Oc2noc3ccccc23)cc1
inactive: [1] 9.8% | [2] 3.45% | [3] 16.2% | [4] 11.1% | [5] 18.1% | [6] 23.1%

COC(=O)C(=O)C(C(=O)C(N)=O)c1nc2ccc(C(=O)c3ccccc3)cc2[nH]c1=O (stereo not drawn)
inactive: [1] 0.35% | [2] 5.45% | [3] -17.2% | [4] -9.25% | [5] -19.1% | [6] 9.85%

Nc1ccc2ccccc2c1C(=O)c1ccccc1
inactive: [1] 0.95% | [2] -1.55% | [3] -15.2% | [4] 37.1% | [5] -23.6% | [6] -5.75%

Cc1ccc(/C=C/C(=O)/C=C/c2ccc(C)cc2)cc1
inactive: [1] 9.05% | [2] 9.25% | [3] 15.6% | [4] -2.6% | [5] 23.6% | [6] 18.7%

COc1cc(N=Nc2ccc(N)nc2N)c(OC)cc1N=Nc1ccc([N+](=O)[O-])cc1
inactive: [1] 12.6% | [2] 23% | [3] 1.8% | [4] 21.6% | [5] 9.4% | [6] 27.1%

CCN(CC)CCC1(C#N)Cc2ccccc2N(CC)c2ccccc21 (stereo not drawn)
inactive: [1] 41.8% | [2] 5.05% | [3] 9.45% | [4] 15.6% | [5] 7.3% | [6] -19.6%

CCCCN(CCCC)S(=O)(=O)c1ccc(OCCOc2ccc(S(=O)(=O)N(CCCC)CCCC)cc2)cc1
inactive: [1] 10.7% | [2] -1.4% | [3] 15.2% | [4] -12.4% | [5] -5.1% | [6] 7.75%

Cc1cccc(C(=O)NCCN(C)C)c1[N+](=O)[O-]
inactive: [1] 5.55% | [2] -20.9% | [3] 1.2% | [4] 14.9% | [5] -16.4% | [6] 3.35%

COC(=O)N/N=C(/Cc1occc(=O)c1O)C(=O)Nc1ccc([N+](=O)[O-])cc1[N+](=O)[O-]
inactive: [1] -11.1% | [2] -12.9% | [3] -26.4% | [4] 3.3% | [5] 5.25% | [6] 8.1%

O=C(/C=C\c1ccccc1)c1ccc(-c2ccc([N+](=O)[O-])cc2)cc1
inactive: [1] 10.4% | [2] 11.4% | [3] 9.05% | [4] -3.65% | [5] 4.8% | [6] 22.6%

CCN(CC)CCNC(=O)Nc1ccc(OC)cc1
inactive: [1] 2.15% | [2] 24% | [3] 13.8% | [4] -0.05% | [5] 32.8% | [6] 7.65%

Cc1ccc(F)c2[nH]c(-c3ccccc3)cc(=O)c12
inactive: [1] 14.9% | [2] 3.45% | [3] -1.2% | [4] -5.95% | [5] 8% | [6] 12%

CCCCCC(/C=C/[C@@H]1[C@H]2CC(=O)O[C@H]2C[C@H]1N1CCOCC1)OC1CCCO1 (stereo partly drawn)
inactive: [1] 0.2% | [2] -6.3% | [3] 11.8% | [4] -35.1% | [5] -29.6% | [6] 11.8%

COc1cc(C(c2cc3c(cc2OC(C)=O)OCO3)C(C(C)=O)C(C)=O)cc(OC)c1OC (stereo not drawn)
inactive: [1] 3.55% | [2] 27.8% | [3] -5.1% | [4] -4% | [5] 4.35% | [6] -1.8%

COc1cc(C2NC(=O)C(C)(C)O2)cc(OC)c1OC (stereo not drawn)
inactive: [1] -2.05% | [2] -9.85% | [3] -8.75% | [4] -17.8% | [5] 4.8% | [6] -37%

CC1CC=C(C(O)C(C)C)C1 (stereo not drawn)
inactive: [1] 0.2% | [2] 6.2% | [3] -2.7% | [4] -11.8% | [5] 4.15% | [6] -0.9%

CCC(O)C(C)(C)N (stereo not drawn)
inactive: [1] 13.4% | [2] -7.8% | [3] 2.7% | [4] -6.45% | [5] 4.45% | [6] 0.4%

COc1ccccc1NC(=O)/C(Cc1nc2ccc([N+](=O)[O-])cc2[nH]c1=O)=N\NC(=O)C[N+](C)(C)C
inactive: [1] 31.6% | [2] 23.4% | [3] 7.3% | [4] -26.2% | [5] 25.4% | [6] 13.2%

CC(=O)OC1CCC2(C)C(=CCC3C2CCC2(C)C(C(C)C(=O)O)CCC32)C1 (stereo not drawn)
inactive: [1] 15.7% | [2] -32.8% | [3] -21.4% | [4] -10.2% | [5] -31.1% | [6] 13%

Cc1cn(C2CC(C)N(CCO)O2)c(=O)[nH]c1=O (stereo not drawn)
inactive: [1] -8.1% | [2] -1.35% | [3] -16.8% | [4] -11.6% | [5] -14.9% | [6] -74.2%

Nc1cccc(/C=C(/C(=O)O)c2ccc(Cl)cc2)c1
inactive: [1] 3.4% | [2] -4.45% | [3] -7.3% | [4] -38.9% | [5] -15.6% | [6] 0.15%

Clc1ccc2sc(-n3ccc4ccccc43)nc2c1
inactive: [1] -35.9% | [2] -12.3% | [3] -24.7% | [4] 7.65% | [5] -15.4% | [6] -30.7%

COc1cc2c(cc1OC)NC(C)=CC(C)=N2
inactive: [1] -14.3% | [2] 5.1% | [3] 0.3% | [4] 25.2% | [5] 25.7% | [6] 15.9%

C[C@@H](C1CC[C@H]2[C@@H]3[C@@H]4O[C@@H]4[C@@]4(O)CC=CC(=O)[C@]4(C)[C@H]3C[C@H](O)[C@]12C)[C@H]1C[C@]2(C)O[C@]2(C)C(=O)O1 (stereo partly drawn)
inactive: [1] 1.35% | [2] -3.25% | [3] -2.9% | [4] 29.5% | [5] 2.65% | [6] -48.6%

Cc1ccc(C(=O)CC2=NC3NN(c4ccccc4)C(=O)C3=C2CC(=O)c2ccc(C)cc2)cc1 (stereo not drawn)
inactive: [1] 38% | [2] 2.4% | [3] 4.55% | [4] -13.1% | [5] -9.05% | [6] 45.3%

NC(CC(=O)O)CC(=O)O
inactive: [1] 12.9% | [2] 2.6% | [3] 1.8% | [4] 14.7% | [5] 5.65% | [6] 17.8%

O=C(NNC(=S)Nc1cccc(Cl)c1)c1ccncc1
inactive: [1] 21.8% | [2] 6.5% | [3] 26.6% | [4] 9.45% | [5] 19.9% | [6] -9.55%

NCCOc1ccccn1
inactive: [1] -1.7% | [2] -10.8% | [3] -0.6% | [4] -10.7% | [5] 1% | [6] -1.9%

Cc1ccc(S(=O)(=O)N(c2cc(C)ccc2C)c2ccccc2N)cc1
inactive: [1] 58.6% | [2] 50.9% | [3] 41.8% | [4] 49.9% | [5] 20.9% | [6] 25.2%

Brc1ccc[n+](CCc2ccccc2)c1
inactive: [1] -2.7% | [2] 15.1% | [3] -6.7% | [4] 7.75% | [5] 5.7% | [6] 9.5%
